Screening data: PubChem BioAssay, NMMLSC
Compounds with a hit are over-represented: about 1.8% of the library has one in this group of screens.
Myeloid diff 2: myeloid differentiation induction; ER-HoxA9 myeloid progenitors, lysozyme-GFP differentiation, flow cytometry; calls only at 10 µM; 360,000 compounds, 1% hits; AID 624256;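 active = normalized GFP-positive differentiation at or above the plate's own cutoff, the solvent-only control mean plus 3 SD; inconclusive = no clear call, values can overlap the other calls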;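 note: cells exposed to compound for four days before flow analysis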
CIT2 TOR yeast: alters CIT2-GFP fluorescence in TOR pathway yeast screen. GFP response vs DMSO, % at 10 µM. 320,000 compounds, 0.065% hits. S. cerevisiae CIT2-GFP strain, flow cytometry, 3 h; 100 means same as DMSO wells. AID 2029;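 active = GFP response relative to DMSO above a set limit, near the screen mean plus 3 SD, cut at about 150% in these data; inconclusive = Fewer than 70 cells measured for a yeast strain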;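 note: ratio of well median GFP fluorescence to mean of DMSO wells on the plate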
AGP1-GFP MLPCN: yeast TOR pathway AGP1-GFP modulation. 320,000 compounds, 0.02% hits. GFP response vs DMSO, % at 10 µM. AID 2066. S. cerevisiae AGP1-GFP multiplex flow cytometry, 3 h; GFP as percent of DMSO wells;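 active = GFP response relative to DMSO above a set limit, near screen average plus 3 SD, cut at about 150% in these data; inconclusive = fewer than 70 cells counted for the yeast strain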;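 note: median GFP channel fluorescence of the gated AGP1 strain per well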
MEP2-GFP yeast: modulators of TOR pathway MEP2-GFP in S. cerevisiae; S. cerevisiae MEP2-GFP strain, flow cytometry GFP, 3 h; 100% = DMSO control level; GFP response vs DMSO, % at 10 µM; 330,000 compounds, 0.51% hits;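 active = GFP response versus DMSO above a set limit, roughly screen mean plus 3 SD, cut at about 180% in these data; inconclusive = fewer than 70 cells counted for a yeast strain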;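 note: median GFP fluorescence of the barcode-gated MEP2-GFP cells per well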
LAP4 TOR yeast: modulators of TOR pathway LAP4-GFP in S. cerevisiae | 320,000 compounds, 0.34% hits | GFP response vs DMSO, % at 10 µM | S. cerevisiae LAP4-GFP multiplex, flow cytometry GFP, 3 h; median GFP as percent of DMSO wells | AID 2023;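 active = GFP response vs DMSO above a set limit, about the screen mean plus 3 SD, cut at about 150% in these data; inconclusive = under 70 cell events counted for the yeast strain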
RPL19A-GFP yeast: alters RPL19A-GFP fluorescence in TOR pathway yeast screen. percent response vs DMSO, % at 10 µM. 330,000 compounds, 0.3% hits. S. cerevisiae RPL19A-GFP strain, flow cytometry, 3 h; active compounds read low. AID 2025;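 active = percent response vs DMSO below 50%; inconclusive = fewer than 70 events counted for the yeast strain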;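 note: median channel GFP fluorescence of the barcoded RPL19A-GFP strain; ratio of sample median GFP to plate DMSO average so 100% = DMSO; lower means less RPL19A-GFP as with rapamycin TOR inhibition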
* hit, by the source's call; [ ] = another dose, or the depositor's remark.

For Cc1ccc(C)c(OCc2ccc(C(=O)NN)o2)c1 the results were Myeloid diff 2 active, CIT2 TOR yeast 89.8, AGP1-GFP MLPCN 104.3, MEP2-GFP yeast 89.1, LAP4 TOR yeast 95.9 and RPL19A-GFP yeast 96.7.
COc1cccc2cc3c(=O)oc4ccccc4c3nc12 was read as Myeloid diff 2 inactive, CIT2 TOR yeast inconclusive, MEP2-GFP yeast 186.8*[may fluoresce violet], LAP4 TOR yeast 86.8 and RPL19A-GFP yeast 62.3.
O=C(CNC(=O)c1ccco1)OCN1C(=O)c2ccccc2C1=O was read as Myeloid diff 2 inactive, CIT2 TOR yeast inconclusive, AGP1-GFP MLPCN 28.4, MEP2-GFP yeast 269.0*[may fluoresce violet], LAP4 TOR yeast 98.3 and RPL19A-GFP yeast 66.0.
O=C(NCCS(=O)(=O)N1CCN(c2ccccc2F)CC1)C1CC(=O)N(c2ccc(F)cc2)C1 (configuration not stated) was read as Myeloid diff 2 inactive, CIT2 TOR yeast 107.7, AGP1-GFP MLPCN 101.4, MEP2-GFP yeast 99.1, LAP4 TOR yeast 94.4 and RPL19A-GFP yeast 96.0.
For CC(C)[C@H](NC(=O)[C@@H]1CSC2c3ccccc3C(=O)N21)C(=O)NCc1ccncc1 (some centres not stated) the results were Myeloid diff 2 inactive, CIT2 TOR yeast inconclusive, AGP1-GFP MLPCN inconclusive, MEP2-GFP yeast 163.0, LAP4 TOR yeast 89.3 and RPL19A-GFP yeast 27.0*[may fluoresce violet].
CCOC(=O)c1ccc(N=c2sc(C(=O)OC)cc(=O)n2Cc2ccco2)cc1 was read as Myeloid diff 2 inactive, CIT2 TOR yeast 116.8, AGP1-GFP MLPCN 109.7, MEP2-GFP yeast 101.0, LAP4 TOR yeast 109.3 and RPL19A-GFP yeast 104.6.
For COc1cc([N+](=O)[O-])ccc1NC(=O)COC(=O)c1ccc(NC(N)=O)cc1 the results were Myeloid diff 2 inactive, CIT2 TOR yeast 95.9, AGP1-GFP MLPCN 97.1, MEP2-GFP yeast 100.2, LAP4 TOR yeast 96.3 and RPL19A-GFP yeast 97.4.
Screening CSc1cccc(NC(=O)C2CCCN(S(=O)(=O)c3ccc(F)cc3)C2)c1 (configuration not stated) returned Myeloid diff 2 inactive, CIT2 TOR yeast 96.1, AGP1-GFP MLPCN 109.2, MEP2-GFP yeast 104.9, LAP4 TOR yeast 102.9 and RPL19A-GFP yeast 104.9.
S=c1[nH]c2ccccc2n1CCOc1ccccc1 was read as Myeloid diff 2 inactive, CIT2 TOR yeast 89.7, AGP1-GFP MLPCN 89.4, MEP2-GFP yeast 105.6, LAP4 TOR yeast 100.0 and RPL19A-GFP yeast 98.8.
Screening C/C(=N\NC(=O)c1ccccc1Cl)c1ccccn1 returned Myeloid diff 2 inconclusive, CIT2 TOR yeast 105.8, AGP1-GFP MLPCN 105.1, MEP2-GFP yeast 95.2, LAP4 TOR yeast 98.0 and RPL19A-GFP yeast 98.6.
For COc1cccc(NC(=O)c2cc(Cl)nnc2Cl)c1 the results were Myeloid diff 2 inactive, CIT2 TOR yeast 84.4, AGP1-GFP MLPCN 106.7, MEP2-GFP yeast 115.5, LAP4 TOR yeast 92.2 and RPL19A-GFP yeast 91.1.
CC1=CCC2C(=O)N(c3ccc4ccccc4n3)C(=O)C2C1 (configuration not stated) was read as Myeloid diff 2 inactive, CIT2 TOR yeast 67.0, AGP1-GFP MLPCN 39.9, MEP2-GFP yeast 114.8, LAP4 TOR yeast 100.9 and RPL19A-GFP yeast 102.9.
CC(=O)Nc1ccc(NS(=O)(=O)c2ccc3[nH]c(=O)[nH]c3c2)cc1 was read as Myeloid diff 2 active, CIT2 TOR yeast 94.7, AGP1-GFP MLPCN 94.8, MEP2-GFP yeast 96.5, LAP4 TOR yeast 96.5 and RPL19A-GFP yeast 99.3.
For COc1ccc(N2CCN(C3CCCN(Cc4ccc(F)cc4Cl)C3)CC2)cc1 (configuration not stated) the results were Myeloid diff 2 active, CIT2 TOR yeast 102.1, AGP1-GFP MLPCN 100.2, MEP2-GFP yeast 102.8, LAP4 TOR yeast 96.0 and RPL19A-GFP yeast 98.5.
Screening O=[N+]([O-])c1cccn2cc(-c3ccc(Br)cc3)nc12 returned Myeloid diff 2 active, CIT2 TOR yeast 98.4, AGP1-GFP MLPCN 98.8, MEP2-GFP yeast 104.4, LAP4 TOR yeast 102.0 and RPL19A-GFP yeast 107.0.
For CCN(CC)S(=O)(=O)c1ccc(NC2c3ccccc3C(=O)N2CCN2CCOCC2)cc1 (configuration not stated) the results were Myeloid diff 2 active, CIT2 TOR yeast 95.3, AGP1-GFP MLPCN 100.5, MEP2-GFP yeast 93.1, LAP4 TOR yeast 98.0 and RPL19A-GFP yeast 97.7.
Screening O=C(NCCc1ccccc1)c1ccc(CS(=O)(=O)c2ccc(Br)cc2)o1 returned Myeloid diff 2 inconclusive, CIT2 TOR yeast inconclusive, AGP1-GFP MLPCN inconclusive, MEP2-GFP yeast 159.3, LAP4 TOR yeast 79.8 and RPL19A-GFP yeast 19.9*[may fluoresce violet].
c1ccc(-c2csc3nnc(SCc4ccc5c(c4)OCO5)n23)cc1 was read as Myeloid diff 2 active, CIT2 TOR yeast 100.0, AGP1-GFP MLPCN 98.7, MEP2-GFP yeast 98.6, LAP4 TOR yeast 97.6 and RPL19A-GFP yeast 97.3.
Screening Cc1ccc(S(=O)(=O)N2CCN(C(=O)C3CCCO3)CC2)cc1 (configuration not stated) returned Myeloid diff 2 inactive, CIT2 TOR yeast 91.4, AGP1-GFP MLPCN 95.4, MEP2-GFP yeast 97.0, LAP4 TOR yeast 99.1 and RPL19A-GFP yeast 93.5.
Screening CC1CC(C)CN(CCCNS(=O)(=O)c2ccc3c(c2)oc(=O)n3C)C1 (configuration not stated) returned Myeloid diff 2 active, CIT2 TOR yeast 108.4, AGP1-GFP MLPCN 97.4, MEP2-GFP yeast 103.7, LAP4 TOR yeast 72.7 and RPL19A-GFP yeast 111.4.
`Cc1sc2ncnc(NCC3COc4ccccc4O3)c2c1C` (configuration not stated) gave Myeloid diff 2 active, CIT2 TOR yeast 84.8, AGP1-GFP MLPCN 103.6, MEP2-GFP yeast 103.5, LAP4 TOR yeast 120.4 and RPL19A-GFP yeast 102.2.
`O=C(O)c1ccc(N2C(=O)CC(N3CCN(c4cccc(C(F)(F)F)c4)CC3)C2=O)cc1` (configuration not stated) gave Myeloid diff 2 inactive, CIT2 TOR yeast inconclusive, AGP1-GFP MLPCN inconclusive, MEP2-GFP yeast 602.6*[may fluoresce violet], LAP4 TOR yeast 90.3 and RPL19A-GFP yeast 38.5*[may fluoresce violet].
`Cc1ccc(C(=O)N/C(=C\c2ccc(-c3cccc([N+](=O)[O-])c3)o2)C(=O)NCCCN(C)C)cc1` gave Myeloid diff 2 inactive, CIT2 TOR yeast 109.6, AGP1-GFP MLPCN 102.7, MEP2-GFP yeast 103.2, LAP4 TOR yeast 90.7 and RPL19A-GFP yeast 102.0.
`CCOc1ccc(S(=O)(=O)NCc2ccncc2)cc1` gave Myeloid diff 2 inactive, CIT2 TOR yeast 106.5, AGP1-GFP MLPCN 112.7, MEP2-GFP yeast 108.5, LAP4 TOR yeast 97.3 and RPL19A-GFP yeast 103.8.
For O=C(COC(=O)c1c2c(nc3ccccc13)CCCC2)c1cccs1 the results were Myeloid diff 2 inactive, CIT2 TOR yeast 91.8, AGP1-GFP MLPCN 84.1, MEP2-GFP yeast 98.4, LAP4 TOR yeast 120.4 and RPL19A-GFP yeast 89.8.
